# Data reported in PubChem BioAssay (NCI).
# Compounds without any hit were thinned out: in the full panel of roughly 83,000, 20% have a hit.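 48-hour exposure, single concentration, 96-well plates; percent growth endpoint where 0 means no net growth. Active: below 10.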 Unmarked numbers belong to inactive results. Activity calls are given as the source filed them.
# Columns and labels:
# Assay in all cases: NCI-60 one-dose screen, 48 h (100 = growth as untreated, 0 = no growth, -100 = all killed)
# Details in all cases: 10 µM
# RPMI-8226 leukemia = tested on: RPMI-8226 leukemia
# OVCAR-8 ovarian = tested on: OVCAR-8 ovarian
# OVCAR-5 ovarian = tested on: OVCAR-5 ovarian
# OVCAR-4 ovarian = tested on: OVCAR-4 ovarian
# SK-OV-3 ovarian = tested on: SK-OV-3 ovarian
# IGROV1 ovarian = tested on: IGROV1 ovarian
# OVCAR-3 ovarian = tested on: OVCAR-3 ovarian
# HS 578T breast = tested on: HS 578T breast
# NCI/ADR-RES ovarian = tested on: NCI/ADR-RES ovarian
# T-47D breast = tested on: T-47D breast
# BT-549 breast = tested on: BT-549 breast
# SW-620 colon = tested on: SW-620 colon
# MCF7 breast = tested on: MCF7 breast
# HCT-116 colon = tested on: HCT-116 colon
# HCC-2998 colon = tested on: HCC-2998 colon
# KM12 colon = tested on: KM12 colon
# MDA-MB-435 melanoma = tested on: MDA-MB-435 melanoma
Compound,growth (RPMI-8226 leukemia),growth (OVCAR-8 ovarian),growth (OVCAR-5 ovarian),growth (OVCAR-4 ovarian),growth (SK-OV-3 ovarian),growth (IGROV1 ovarian),growth (OVCAR-3 ovarian),growth (HS 578T breast),growth (NCI/ADR-RES ovarian),growth (T-47D breast),growth (BT-549 breast),growth (SW-620 colon),growth (MCF7 breast),growth (HCT-116 colon),growth (HCC-2998 colon),growth (KM12 colon),growth (MDA-MB-435 melanoma)
CCN(CC)CCCC(C)Nc1nc(-c2ccc(OC)cc2)nc2cc(Cl)ccc12 (stereo not drawn),55.2%,76.1%,65.8%,68.7%,91.4%,44.3%,69.6%,70.4%,71.3%,60.2%,75.6%,80.9%,44.6%,47.1%,54.1%,66.3%,–
Fc1ccc2nc(-c3nc(-c4ccccc4)n4ccccc34)[nH]c2c1,-25.9% (active),-58.7% (active),55.9%,-71.2% (active),-43.2% (active),1.27% (active),0.252% (active),-5.1% (active),-13.1% (active),-0.867% (active),–,26.5%,-12.6% (active),-31.2% (active),29.2%,–,-19.4% (active)
O=[N+]([O-])c1cccc(N=Cc2ccc3c(c2)OCO3)c1,104%,97.3%,116%,104%,110%,109%,112%,116%,105%,103%,–,108%,103%,106%,98.3%,112%,102%
CN(C)CCCn1c(=O)c2ccccc2c2cnc3[nH]ccc3c21,-23.6% (active),6.28% (active),19.5%,2.71% (active),4.51% (active),9.28% (active),17.9%,24.8%,26.5%,-11.3% (active),–,5.02% (active),1.25% (active),2.85% (active),30.3%,9.58% (active),11.9%
N#CSCC1CC(O)(c2ccccc2)CC(c2ccc(Cl)cc2)O1 (stereo not drawn),18.1%,66.7%,101%,40%,102%,-25.7% (active),-36% (active),21%,47.2%,27.4%,–,-53.5% (active),14.7%,10.1%,94.9%,22.3%,3.01% (active)
CC/C(=C(/c1ccc(OCCN(C)C)cc1)c1ccc(OC(=O)CCCCC(=O)c2c(C)[nH]c(/C=C3\N=C(c4ccc[nH]4)C=C3OC)c2C)cc1)c1ccccc1,25.4%,72.5%,91.3%,55%,81.4%,85.4%,80.1%,33.8%,71.7%,25.2%,–,55.8%,-22% (active),48.3%,76.6%,–,61.4%
COc1cc(-c2cc(/C=C/C(=O)c3ccc(Cl)c(Cl)c3)[nH]n2)cc(OC)c1OC,-20.3% (active),77.8%,81.9%,77.4%,97.3%,108%,86.5%,90.1%,75.1%,37%,71%,60.7%,19.3%,36%,107%,26.2%,–
N=c1c2c(-c3ccccc3)c(-c3ccccc3)n(Cc3ccccc3)c2ncn1CCCO,18.7%,32.5%,55.6%,35.7%,70.7%,8.33% (active),8.78% (active),46%,42.9%,65.9%,88.5%,21.6%,2.77% (active),13.3%,64.3%,29.9%,–
COc1ccc2c(c1)O/C(=C\c1ccc([N+](=O)[O-])s1)C2=O,1.62% (active),0.767% (active),61.4%,-32.2% (active),60.2%,-29.4% (active),-30.5% (active),18.3%,54.5%,16%,7.31% (active),-56.3% (active),21.4%,–,11.9%,5.98% (active),51.7%
COc1cc(Cl)cc(-c2nn(-c3cccc(NC(=O)c4ccc(N5CCOCC5)c(C(F)(F)F)c4)c3)cc2-c2ccncc2)c1,25.2%,42.1%,78.4%,67.9%,75.7%,96.5%,69.4%,40.7%,46.1%,49.2%,73%,69.2%,45.3%,47.7%,52.3%,38.4%,–
CCOC(=O)N1C/C(=C/c2ccc(Cl)cc2)C(=O)/C(=C/c2ccc(Cl)cc2)C1,-11.6% (active),27.8%,120%,60.5%,83.7%,44%,27.4%,63.9%,71%,69.8%,81.5%,1.52% (active),5.24% (active),-60.4% (active),-59.8% (active),–,–
CC(=O)c1nc2ccccc2n1CCN1CCN(C)CC1,3.09% (active),34.8%,53.7%,64.6%,27.4%,39.3%,4.3% (active),48.3%,97%,33.4%,48.1%,29.6%,17.8%,11%,37.9%,14.1%,–
O=C(Nc1cccc(-n2cc(-c3ccncc3)c(-c3ccc(O)c(Cl)c3)n2)c1)Nc1cccc(C(F)(F)F)c1,-29.4% (active),-49.9% (active),38.1%,2.73% (active),4.94% (active),-1.92% (active),-6.21% (active),-4.27% (active),11.4%,-23.6% (active),–,13.2%,-6.1% (active),5.24% (active),20.4%,-14.7% (active),-35.3% (active)
ClC(Cl)(Cl)c1nc2nccnc2[nH]1,98.8%,107%,104%,97.3%,102%,103%,118%,99.2%,109%,101%,103%,107%,94.1%,103%,122%,106%,–
COc1ccc2c(c1)N(CCO)C1=C(C(=O)OC1)C2c1ccccc1 (stereo not drawn),22%,29.6%,66.5%,69.5%,19.5%,43.3%,-40.3% (active),-5.25% (active),-2.83% (active),37.6%,47.2%,13.9%,25.4%,25.9%,–,17.4%,–
COc1ccc(-c2nn(-c3cccc(NC(=O)c4cccc(C(F)(F)F)c4)c3)cc2-c2ccncc2)cc1Cl,6.49% (active),33%,55.8%,60.7%,37.8%,42.4%,11.9%,24.9%,15.2%,18.6%,35%,36%,9.92% (active),14.5%,33.6%,15.4%,–
COc1cc(-c2cc(C(=O)N3CCN(C(=O)c4ccccc4NCc4ccco4)CC3)nc3cc(-c4ccccc4)nn23)cc(OC)c1OC,21.3%,39.5%,64.1%,68.6%,27.3%,23%,-37.8% (active),36.5%,6.24% (active),50.9%,35.6%,14.2%,16.3%,–,66.3%,13.1%,-34.6% (active)
